40 sequences from the supplement of paper PMC10338343 can be followed below.

± gives the standard deviation.

For this experiment, the system named is MILI (PIWIL2) piRISC loaded with L1MC piRNA (26 nt). The experiment in a line: pre-steady-state target cleavage rate (min^-1); guide: L1MC piRNA 5'p-UAACUAAAUACUAUGCAAGCUGUAGG; MIWI and MILI are mouse PIWI proteins and EfPiwi is from a freshwater sponge; tags in brackets are library labels; higher = faster piRNA-guided slicing of the target. The settings on record: auxiliary factor: 500 nM mouse GTSF1. The method in brief: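 The method was Cleave-'n-Seq, in which uncleaved targets from a transcribed, DNA-blocked target RNA library were sequenced after exposure to active affinity-purified piRISC carrying one synthetic guide, with or without GTSF1 partner protein. Reactions contained 0.1 nM library, 1 nM piRISC and, where present, 500 nM GTSF1 in HEPES–potassium acetate buffer at 33 °C for 0–8 or 0–960 min. Reads were normalised to depth and to weakly complementary targets, three trials were pooled, and k3 was capped at 0.0001 min^-1. The pre-steady-state cleavage rate came from a burst-and-steady-state fit.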
Consider UCCUGGUACAGCUUGCCAUAGUAUUUAGUUA, for which the “pre-steady-state target cleavage rate” value turned out to be 0.224 ± 0.059.
The value for UCCUCCAACAGCUUGCAUAGUAUAUAGUUA was 0.234 ± 0.027.
The value for UCCUGGUACGAGCUUGCAUAGUAUUUAGUUA was 0.247 ± 0.045; that for UCCUGGAACAGCUUGCAUUGUAUUUAGUUA was 0.18 ± 0.014.
Then UCCUGGAACAGCUUCCAAAGUAUUUAGUUA, with 0.137 ± 0.015; and UCCUGGAACAGCAUGGAUAGUAUUUAGUUA, with 0.243 ± 0.016; and UCCUGGAUGAGCUUGCAUUGUAAUUAGUUA, with 0.0683 ± 0.013.
On to UCCUGGAUCAGCUUGCAUAGUAUUAUGUUA, for which the “pre-steady-state target cleavage rate” value is 0.122 ± 0.021.
Then UCCUGGAUGAGCUUGCAUAGUACUUUAGUUA, with 0.0613 ± 0.0089.
The value for UCCUGCUACAGCUUGCAUAGUGAUUUAGUUA was 0.0204 ± 0.0094; that for UCCUCCUACUGCUUGCUUAGUAUUUAGUUA was 0.234 ± 0.015.
As for UCCUCCUAUAGCUUGCAUAGUAUUUAGUUA, the “pre-steady-state target cleavage rate” value was 0.244 ± 0.015.
The value for UCCUCCUACUCGUUGCAUAGUAUUUAGUUA was 0.211 ± 0.018; that for UCCUGGUACAGCUUGCAUAGUAUUAUGUUA was 0.131 ± 0.032; that for UCCUGGAUCAGCAUGCAUAGUUUUUAGUUA was 0.0257 ± 0.0092.
The value for UCCUCCUACAGCAUGCAUAGUAUUUAGUUA was 0.316 ± 0.021.
Then UCCUGGAUGAGCUUACAUAGUAUUUAGUUA, with 0.153 ± 0.019.
Consider UCCUGGAACACCUUGCAAAGUAUUUAGUUA, for which the “pre-steady-state target cleavage rate” value was 0.0999 ± 0.015.
Then UCCUGGAUCAGCUUGCACAGUAUUUAGUUA, with 0.157 ± 0.015; and UCCUGCUAGAGCAUGCAUAGUAUUUAGUUA, with 0.226 ± 0.018; and UCCUGGAACAGCUUCCUUAGUAUUUAGUUA, with 0.214 ± 0.018.
For “UCCUGGAUGAGCUUGCAUAGUAUUUAGUUA [g2:g21:cont:t1A]”, the “pre-steady-state target cleavage rate” value stood at 0.244 ± 0.014.
The value for UCCUCCUACAGCUUGCAUAGUAUUUACGUUA was 0.265 ± 0.029; that for UCCUGGUACAGCUUGACAUAGUAUUUAGUUA was 0.231 ± 0.025; that for UCCUGGAUCAGCUUGCAUUGUAUUUAGUUA was 0.179 ± 0.013.
The value for UCCUGCGACAGCUUGCAUAGUAUUUAGUUA was 0.298 ± 0.016; that for UCCUGGUACAGCUUGCAUAGUAUUUAGUGUA was 0.143 ± 0.021; that for UCCUCGCUACAGCUUGCAUAGUAUUUAGUUA was 0.276 ± 0.02.
UCCUCCUACAGCUUGCAAAGUAUAUAGUUA: the “pre-steady-state target cleavage rate” value is 0.115 ± 0.015.
The value for UCCUGGAUCAGGUUGCAUAGUAUUUAGUAA was 0.227 ± 0.016; that for UCCUGGAUCAGCUUUCAUAGUAUUUAGUUA was 0.204 ± 0.018.
The value for UCCUCCAACAGCUUGCAUAGUAUUAAGUUA was 0.135 ± 0.021.
Then UCCUCCUACAGGUUGCAUUGUAUUUAGUUA, with 0.152 ± 0.012; and UCCUGCUACAGCUUGCUUAGUAUUUAGUAA, with 0.119 ± 0.015.
For the sequence UCCUGGAUGAGCUUGACAUAGUAUUUAGUUA, the “pre-steady-state target cleavage rate” value came out at 0.0929 ± 0.01.
Then UCCUGGAAUAGCUUGCAUAGUAUUUAGUUA, with 0.221 ± 0.015.
Then UCCUGCUUGAGCUUGCAUAGUAUUUAGUAA, with 0.172 ± 0.021; and UCCUGCUACUGCAUGCAUAGUAUUUAGUUA, with 0.282 ± 0.025; and UCCUGGUACAGCUUGCAUAGUAUUAUAGUUA, with 0.299 ± 0.034.
The value for UCCUGCUACAGCUUGCAUAGUAUUCUAGUUA was 0.26 ± 0.038.
